The values below come from PubChem BioAssay (Tox21).

“And” between values parts separate entries of the source, which are not always exact repeats. Identical values can stand only once. Inconclusive results are not listed. Entries that show only a call come without a potency. Where a structure was tested more than once in an assay, its records may differ in their call. The source made the active and inactive calls. Calls follow the shape of the dose curve; as a rule, active = well fitted cell-killing curve with a large enough effect in the repeat runs; inconclusive = weak or mixed curves; inactive = no such curve, though single readings can be large or run the other way.
Potency is read from the fitted curve at half-maximal effect.

The test in a line: qHTS assay for identifying genotoxic compounds that show differential cytotoxicity against isogenic chicken DT40 cell lines with known DNA damage response pathways - Rad54/Ku70 mutant cell line (AID 743015). Also: nearly all actives have a fitted effect of over 60% in size. To be noted: DT40 Rad54/Ku70 mutant viability, CellTiter-Glo, 40 h; series mostly up to 66.8 µM; activity change, negative = cytotoxicity: at the top concentration. The source says: National Center for Advancing Translational Sciences [NCATS]
NIH Chemical Genomics Center [NCGC]
U.S. Environmental Protection Agency [EPA]
National Institutes of Environmental Health Sciences [NIEHS]
National Toxicology Program [NTP]
U.S. Food and Drug Administration [FDA]
DNA repair pathways play a critical role in cellular homeostasis by repairing DNA damage induced by endogenous processes and xenobiotics. Isogenic chicken DT40 cell lines deficient in different DNA repair pathways can be used to identify genotoxic compounds and aid in characterizing the nature of the DNA damage induced. Two DNA repair-deficient cell lines with disrupted genes, Rad54/Ku70 or Rev3, were used to screen the Tox21 10K compound library. Possible genotoxicity was based on the presence of a significant increase in cytotoxicity in one or more of the DNA repair-deficient cell lines compared to that observed in the parental DNA repair-proficient cell line. CellTiter Glo viability assay (Promega, Madison, WI) was used to measure cell viability in these cells after compound treatment. This assay includes the data from the Rad54/Ku70 mutant cell line.
Tox21 Assay Protocol Summary:
300 DT40 mutant cells in 5 uL/well were dispensed into white, solid-bottom 1536-well plates using a Multidrop Combi (ThermoFisher Scientific, Waltham, MA) dispenser. After the assay plates were incubated at 37 C/5% CO2 for approximately 0.5 hour, 23 nL of compounds dissolved in DMSO, positive controls or DMSO only was transferred into the assay plate by a pintool work station (Kalypsys, San Diego, CA). The assay plates were incubated at 37 C/5% CO2 for 40 hours. After 5 uL per well of CellTiter-Glo reagent was added into each well of the assay plates, the plates were incubated for 30 min at room temperature and the luminescence intensity of the plates was measured using a ViewLux (PerkinElmer, Shelton, CT) plate reader.
Regarding `O=c1c(-c2ccc(O)cc2)coc2cc(O)ccc12`, the “activity change, negative = cytotoxicity” value was -1.41% (inactive).
For `COCC(=O)O`, the Potency result was “inactive”.
Take `CCCCOCCO`: the Potency result was “inactive”.
The same measure, in the same setting: the same measure for `C=C1C2CCC(C2)C1(C)C` (stereo not given): “inactive”; for `CC(=O)[C@@]1(O)CC[C@H]2[C@@H]3CCC4=CC(=O)CC[C@]4(C)[C@H]3CC[C@@]21C`: 24.3 µM (active).
Take `Nc1c(S(=O)(=O)O)cc(Br)c2c1C(=O)c1ccccc1C2=O`: the “activity change, negative = cytotoxicity” value was -0.239% (inactive).
For the compound `CCC(C)C=O` (stereo not given), the Potency result was “inactive”.
Take `O=[N+]([O-])c1cccc(Cl)c1`: the Potency result is “inactive”.
Still for that read-out and setting: in the case of `CNC[C@H](O)[C@@H](O)[C@H](O)[C@H](O)CO` it was “inactive”; in that of `CC(C)(C)C1CCC(O)CC1` (stereo not given), “inactive”; in that of `Cc1cc(Cc2ccc(N)c(C)c2)ccc1N`, 61.1 µM (active) and 68.6 µM (active).
Consider `OC[C@@H](O)[C@H](O)[C@H](O)[C@@H](O)CO`, for which the Potency result was “inactive”.
In the case of `C=C(C#N)C(=O)OCC`, the Potency result is “inactive and 24.3 µM (active)”.
Same read-out and setting: in the case of `CC(C)n1c(/C=C/[C@@H](O)C[C@@H](O)CC(=O)O)c(-c2ccc(F)cc2)c2ccccc21` it was 3.35 µM (active) and 8.63 µM (active).
Regarding `CCOC(=O)C1OC1c1ccccc1` (stereo not given), the “activity change, negative = cytotoxicity” value was 13.1% [at 95.1 µM] (inactive).
Still for that read-out and setting: in the case of `CC(C)(N=C=O)c1cccc(C(C)(C)N=C=O)c1` it was 9.15% (inactive).
For the compound `Oc1ccc(OCc2ccccc2)cc1`, the Potency was 4.52 µM (active) and 11.9 µM (active).
Still for that read-out and setting: in the case of `O=S(=O)(O)CCS` it was “inactive”.
With `O=S(=O)(O)c1cc(S(=O)(=O)O)c2c(N=Nc3ccccc3)c(O)ccc2c1`, the Potency entry was “inactive”.
Same read-out and setting: in the case of `ClC1=C(Cl)C(Cl)(Cl)C(Cl)=C1Cl` it was “inactive and 770 nM (active)”.
On to `CC1(C)CC(N=C=O)CC(C)(CN=C=O)C1` (stereo not given), for which the Potency entry was “inactive”.
With `CCCCCCCCCCCCOCC1CO1` (stereo not given), the Potency result was “inactive”.
The same measure, in the same setting: in the case of `O=C(c1cc(O)c(O)c(O)c1)c1ccc(O)c(O)c1O` it was 30.5 µM (active) and 13.7 µM (active); in that of `OC[C@@H](O)[C@@H](O)[C@H](O)[C@@H](O)CO`, “inactive”; in that of `CC(C)(C)C(=O)C1C(=O)c2ccccc2C1=O`, 13.7 µM (active).
In the case of `CC1(C)O[C@@H]2C[C@H]3[C@@H]4C[C@H](F)C5=CC(=O)CC[C@]5(C)[C@H]4[C@@H](O)C[C@]3(C)[C@]2(C(=O)CO)O1`, the “activity change, negative = cytotoxicity” value is 3.27% (inactive).
Regarding `CS(=O)(=O)c1ccc([C@@H](O)[C@@H](CO)NC(=O)C(Cl)Cl)cc1`, the Potency was 7.17 µM (active) and 4.92 µM (active).
On the same count and under the same terms, in the case of `CC1=C(/C=C/C(C)=C/C=C/C(C)=C/CO)C(C)(C)CCC1` it was 43.8 µM (active) and 25.7 µM (active).
On the same count and under the same terms, in the case of `CCCCCCC(C)(C)S` it was “inactive”; in that of `C=C(C)C(=O)OCCC[Si](OC)(OC)OC`, “inactive”.
For `c1ccc2[nH]cnc2c1`, the “activity change, negative = cytotoxicity” value was 1.32% (inactive).
In the case of `NCCNCCNCCNCCN`, the “activity change, negative = cytotoxicity” value is -2.66% (inactive).
As for `O=C1CCCCC1`, the Potency result was “inactive”.
Same read-out and setting: the same measure for `Cc1cc(NS(=O)(=O)c2ccc(N)cc2)no1`: “inactive”.
With `CC[Si](OC(C)=O)(OC(C)=O)OC(C)=O`, the “activity change, negative = cytotoxicity” value is -2.83% (inactive).
For the compound `O=C1O[C@H](CO)[C@@H](O)[C@H](O)[C@H]1O`, the Potency result was “inactive”.
The same measure, in the same setting: the same measure for `CC1CC(OC(=O)c2ccccc2O)CC(C)(C)C1` (stereo not given): “inactive”.
Same read-out and setting: the same measure for `CC#C[C@]1(O)CC[C@H]2[C@@H]3CCC4=CC(=O)CCC4=C3[C@@H](c3ccc(N(C)C)cc3)C[C@@]21C`: 5.96 µM (active) and 21.7 µM (active).
Still for that read-out and setting: the same measure for `CCc1ccccc1O`: “inactive”.
For `CCCCCCCCCC(=O)O`, the Potency was 61.2 µM (active) and inactive.
